Outcome and AC50 data for five compounds are collected here from PubChem BioAssay (EPA / NIEHS).

Experiment [1] has as its target Nucleoli Translocation, AR (gene 367) (UniProt P10275). Put plainly: UPITT_HCI_U2OS_AR_TIF2_Nucleoli_Antagonist: University of Pittsburgh U2OS Androgen Receptor-Transcriptional Intermediary Factor 2 (AR-TIF2) Antagonism High Content Imaging Assay for Nucleoli Translocation (AID 2283997). The essentials: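 An antagonist-mode imaging screen: engineered U2OS (AR-RFP, TIF2-GFP) exposed to 20 uM compound, 0.2% DMSO. Activity reflects nucleolar red fluorescence change relative to DHT baseline.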

In experiment [2] the target is Ratio of Nucleoli Translocation and Cytoplasm, AR (gene 367) (UniProt P10275). The experiment in a line: UPITT_HCI_U2OS_AR_TIF2_Nucleoli_Cytoplasm_Ratio_Antagonist: University of Pittsburgh U2OS Androgen Receptor-Transcriptional Intermediary Factor 2 (AR-TIF2) Antagonism High Content Imaging Assay for Ratio of Nucleoli Translocation and Cytoplasm (AID 2283999).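 Also: antagonists lower the DHT-driven ratio of nucleolar to cytoplasmic red signal.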 The essentials: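 Compounds were added to U2OS cells carrying red-fluorescent AR and green-fluorescent TIF2, first at 20 uM, with hits confirmed in triplicate and titrated from 0.195 to 50 uM. Nucleolar versus cytoplasmic AR-RFP fluorescence was then quantified by imaging, with analysis relative to DHT.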
Ratio of Nucleoli Translocation and Cytoplasm, AR (gene 367), sequence (P10275 whole entry, looked up): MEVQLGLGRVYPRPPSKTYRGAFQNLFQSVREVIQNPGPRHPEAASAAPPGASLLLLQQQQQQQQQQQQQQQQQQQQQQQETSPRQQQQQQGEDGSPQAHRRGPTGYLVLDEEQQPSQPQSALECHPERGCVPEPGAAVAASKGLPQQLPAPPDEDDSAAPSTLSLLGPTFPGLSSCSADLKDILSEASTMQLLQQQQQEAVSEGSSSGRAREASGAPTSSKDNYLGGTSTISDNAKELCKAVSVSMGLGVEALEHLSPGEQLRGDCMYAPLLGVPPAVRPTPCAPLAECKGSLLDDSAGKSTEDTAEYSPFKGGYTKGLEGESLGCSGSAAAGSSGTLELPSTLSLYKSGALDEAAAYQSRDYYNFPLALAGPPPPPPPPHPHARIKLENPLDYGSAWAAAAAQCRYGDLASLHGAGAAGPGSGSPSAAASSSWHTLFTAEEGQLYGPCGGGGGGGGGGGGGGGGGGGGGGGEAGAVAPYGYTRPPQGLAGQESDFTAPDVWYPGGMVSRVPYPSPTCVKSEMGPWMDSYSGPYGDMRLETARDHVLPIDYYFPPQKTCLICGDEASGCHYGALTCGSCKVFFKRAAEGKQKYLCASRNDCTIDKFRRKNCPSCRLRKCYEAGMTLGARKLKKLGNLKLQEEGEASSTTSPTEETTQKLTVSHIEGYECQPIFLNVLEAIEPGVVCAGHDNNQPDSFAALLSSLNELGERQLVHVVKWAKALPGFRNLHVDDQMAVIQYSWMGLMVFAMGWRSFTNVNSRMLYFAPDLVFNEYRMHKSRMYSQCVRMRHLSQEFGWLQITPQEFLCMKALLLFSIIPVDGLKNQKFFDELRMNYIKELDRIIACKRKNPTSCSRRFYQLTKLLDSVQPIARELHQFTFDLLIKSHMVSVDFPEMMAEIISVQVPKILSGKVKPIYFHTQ

Experiment [3] has the same target. The experiment in a line: UPITT_HCI_U2OS_AR_TIF2_Nucleoli_Cytoplasm_Ratio_Agonist: University of Pittsburgh U2OS Androgen Receptor-Transcriptional Intermediary Factor 2 (AR-TIF2) Agonism High Content Imaging Assay for Ratio of Nucleoli Translocation and Cytoplasm (AID 2284000).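 Also: hits raise the red nucleolar to cytoplasm ratio above vehicle.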 The essentials: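 Primary screen at 20 uM final (0.2% DMSO), then triplicate confirmation and dose-response from 0.195 to 50 uM final (0.5% DMSO). Cells: U2OS with AR-RFP and TIF2-GFP. Endpoint is the nucleoli/cytoplasm red-fluorescence ratio, gain-of-signal vs DMSO.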

Experiment [4] is described as follows: CCTE_Harrill_HTTr_Viability_MCF7: CCTE's 6-hour Cell Viability Assessment for the High-Throughput Transcriptomics (HTTr) Platform, in MCF-7 cells cultured in DMEM + 10% fetal bovine serum, Harrill Lab (AID 2284010; active = hit-call score of the fitted dose curve at least 0.9, where 1 is the maximum; inactive = score below 0.9). Summed up:
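Read-out is propidium iodide gain of signal by high-content imaging, reflecting membrane integrity loss. Measurements are taken 6 h after dosing, eight concentrations per chemical, with DMSO serving as baseline for bidirectional curve fitting.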

The nature of experiment [5]: CCTE_Harrill_HTTr_Apoptosis_MCF7: CCTE's 6-hour Apoptosis Assessment for the High-Throughput Transcriptomics (HTTr) Platform, in MCF-7 cells cultured in DMEM + 10% fetal bovine serum, Harrill Lab (AID 2284011; active = hit-call score of the fitted dose curve at least 0.9, where 1 is the maximum; inactive = score below 0.9). Summed up:
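MCF-7 cells in DMEM + 10% FBS exposed 6 h to chemicals over an eight-point dilution series. Caspase-3/7 activation imaged by high-content CellEvent Green staining; fitted bidirectionally versus DMSO.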

The target of experiment [6] is PGR (gene 5241) (UniProt P06401). Put plainly: TOX21_PR_BLA_Followup_Antagonist_ratio: Tox21 HEK293 Progesterone Receptor (PR) Antagonism Beta-lactamase Follow-Up Assay, Ratio (AID 2283934).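 Also: PR-UAS-bla HEK293T cells stimulated with 1 nM R5020 agonist for 16 hr.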 The essentials:
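Cells are plated, rested 6 hr, then dosed with test compound in DMSO and challenged with 1 nM promegestone. After 16 hr incubation, substrate loading for 2 h at room temperature precedes fluorescence reading; viability is measured in the same wells.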

Experiment [7] is described as follows: TOX21_PR_BLA_Followup_Agonist_viability: Viability Assessment in the Tox21 HEK293 Progesterone Receptor (PR) Agonism Beta-lactamase Follow-Up Assay (AID 2283935).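 Also: signal loss means lower viability so actives are cytotoxic.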 Summed up: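 Cells were plated in medium with 2% charcoal-stripped FBS and rested 6 hr. Compounds in DMSO were then added for 16 hr at 37C, followed by the FRET substrate step and CellTiter-Glo luminescence after 30 min.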

Experiment [8] in a line: TOX21_PR_BLA_Followup_Antagonist_viability: Viability Assessment in the Tox21 HEK293 Progesterone Receptor (PR) Antagonism Beta-lactamase Follow-Up Assay (AID 2283936).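 Also: cells exposed to compound with R5020 agonist for 16 h; hits lower the luminescence signal meaning cytotoxicity.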 Summed up: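 PR-UAS-bla HEK293T cells in medium with 2% charcoal-stripped FBS were treated with compounds plus R5020 for 16 hr at 37C. After the beta-lactamase read, CellTiter-Glo was added to the same wells and luminescence read after 30 min at room temperature.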

Experiment [9] addresses PGR (gene 5241) (UniProt P06401). The experiment in a line: TOX21_PR_LUC_Followup_Agonist: Tox21 HEK293 Progesterone Receptor (PR) Agonism Luciferase Follow-Up Assay (AID 2283937; active = hit-call score of the fitted dose curve at least 0.9, where 1 is the maximum; inactive = score below 0.9). The essentials: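 Seed HEK293-PR-A-luc cells, wait 5 h, add compounds in DMSO, incubate 16 h at 37C, add ONE-Glo, read luminescence after 30 min. Activity is increase over DMSO controls; run with a viability counter-screen.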

The target is the same in experiment [10]. The experiment in a line: TOX21_PR_LUC_Followup_Antagonist: Tox21 HEK293 Progesterone Receptor (PR) Antagonism Luciferase Follow-Up Assay (AID 2283938).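 Also: curve fitted upward as signal gain over DMSO baseline despite antagonist label.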 Summed up: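 HEK293-PR-A-luc cells, 3,000/well, preincubated 5 h at 37C before compound addition in DMSO; 16 h compound exposure at 37C. ONE-Glo luciferase luminescence read after 30 min at room temperature, fitted relative to DMSO baseline.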

Experiment [11] is described as follows: TOX21_PR_LUC_Followup_Antagonist_viability: Viability Assessment in the Tox21 HEK293 Progesterone Receptor (PR) Antagonism Luciferase Follow-Up Assay (AID 2283940). The essentials:
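HEK293-PR-A-luc, 3,000 cells/well; 5 h at 37C/0% CO2; compound pin transfer; 16 h incubation; CellTiter-Glo ATP luminescence, signal loss = cytotoxicity.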

The nature of experiment [12]: TOX21_PR_LUC_Followup_Agonist_viability: Viability Assessment in the Tox21 HEK293 Progesterone Receptor (PR) Agonism Luciferase Follow-Up Assay (AID 2283941).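 Also: loss of signal means cytotoxicity so actives lower viability.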 Summed up: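 Multiplexed viability endpoint of the PR agonist luciferase follow-up: HEK293-PR-A-luc cells treated 16 h at 37C, with viability scored as decrease in CellTiter-Glo ATP signal.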

Records with an inconclusive call do not appear. Active and inactive are the calls of the source. The calls were made as follows, unless noted: active = hit-call score of the fitted dose curve at least 0.9, where 1 is the maximum; inconclusive = response in the unintended direction; inactive = score below 0.9.

PGR (gene 5241), sequence (P06401 whole entry, looked up): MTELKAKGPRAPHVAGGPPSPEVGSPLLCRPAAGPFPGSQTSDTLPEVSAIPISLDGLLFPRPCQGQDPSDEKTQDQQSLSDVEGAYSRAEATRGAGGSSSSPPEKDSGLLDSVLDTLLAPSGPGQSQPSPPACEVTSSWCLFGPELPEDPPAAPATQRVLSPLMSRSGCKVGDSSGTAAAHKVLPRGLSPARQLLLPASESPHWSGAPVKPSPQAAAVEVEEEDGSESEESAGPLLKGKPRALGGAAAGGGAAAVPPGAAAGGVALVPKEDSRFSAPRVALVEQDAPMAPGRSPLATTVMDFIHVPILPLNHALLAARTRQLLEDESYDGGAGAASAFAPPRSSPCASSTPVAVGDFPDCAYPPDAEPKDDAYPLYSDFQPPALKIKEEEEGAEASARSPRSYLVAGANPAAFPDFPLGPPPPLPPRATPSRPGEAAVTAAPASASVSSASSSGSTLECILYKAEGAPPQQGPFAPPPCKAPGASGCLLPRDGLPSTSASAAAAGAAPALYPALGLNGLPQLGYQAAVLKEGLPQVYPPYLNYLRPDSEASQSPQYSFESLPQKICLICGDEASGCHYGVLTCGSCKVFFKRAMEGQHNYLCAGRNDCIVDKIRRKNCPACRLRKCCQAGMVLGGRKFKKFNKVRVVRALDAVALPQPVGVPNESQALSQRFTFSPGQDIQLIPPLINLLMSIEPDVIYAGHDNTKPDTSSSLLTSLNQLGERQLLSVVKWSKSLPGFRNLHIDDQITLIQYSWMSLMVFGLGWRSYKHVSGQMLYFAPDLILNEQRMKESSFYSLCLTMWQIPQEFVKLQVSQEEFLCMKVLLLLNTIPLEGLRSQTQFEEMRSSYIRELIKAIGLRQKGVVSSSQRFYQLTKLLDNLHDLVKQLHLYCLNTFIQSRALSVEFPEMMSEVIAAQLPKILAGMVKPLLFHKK
Nucleoli Translocation, AR (gene 367), sequence (P10275 whole entry, looked up): as the sequence (P10275 whole entry, looked up) above

In the case of `O=C1NC(=O)c2ccc3c4ccc5c6c(ccc(c7ccc1c2c73)c64)C(=O)NC5=O`, the call in experiment [1], in [2], in experiment [3], in experiment [4] and in experiment [5] was inactive.
On to `C[C@@H]1CC(=O)NN=C1c1ccc(NN=C(C#N)C#N)cc1`, for which the AC50 is 17.3 µM (active) in the experiment with PGR (gene 5241) [6] and 3.22 µM (active) with PGR (gene 5241) [10]. Further, the result (in [7]; in experiment [8]; in the experiment with PGR (gene 5241) [9]; in [11]; in [12]) was inactive.
As to `CC(=O)OCC(=O)[C@@]1(O)[C@H](C)C[C@H]2[C@@H]3CCC4=CC(=O)C=C[C@]4(C)[C@@]3(F)[C@@H](O)C[C@@]21C`, the result (with PGR (gene 5241) [6]; in [7]; in experiment [8]; in the experiment with PGR (gene 5241) [10]; in [11]) was inactive.
Turning to `CC(C)(C)C(O)/C=C/c1ccc2c(c1)OCO2` (centres undefined), the result (in the experiment with PGR (gene 5241) [6]; in [7]; in [8]; in the experiment with PGR (gene 5241) [9]; with PGR (gene 5241) [10]; in experiment [11]) was inactive. Further, the result in experiment [12] was inactive.
Turning to `C[C@]12CCC(=O)C=C1CC[C@H]1[C@@H]3CC[C@](O)(C(=O)CO)[C@@]3(C)C[C@H](O)[C@@]12F`, the outcome (in the experiment with PGR (gene 5241) [6]; in [7]; in [8]; with PGR (gene 5241) [10]; in [12]) was inactive.
